PubChem BioAssay (Tox21)
Records with an inconclusive call do not appear. Calls of active or inactive are those of the source. Unless noted, calls come from the whole dose curve; as a rule, active = well fitted curve in the direction sought with a large enough effect in the repeat runs; inconclusive = weak or mixed curves; inactive = no such curve, though single readings can be large; an effect the other way counts as inactive or inconclusive.

Columns and labels:
[1] = qHTS assay to identify small molecule antagonists of the estrogen related receptor signaling pathway with the pleiotropic PPARgamma coactivator (PGC) from Tox21 10K library - cell viability counter screen (AID 1224840; active = well fitted cell-killing curve with a large enough effect in the repeat runs, not every such curve was filed as active; note: nearly all actives have a fitted effect of over 40% in size)
In short: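 Following seeding of 2,000 PGC/ERR cells/well and 6 hours' incubation, test compounds were delivered in DMSO. The plates then sat 17.5 hours at 37 C before a fluorogenic live-cell protease reagent (CellTiter-Fluor) was read after 30 min.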

[2] = biological target: Thyrotropin receptor (Homo sapiens) (UniProt P16473); assay: qHTS assay to identify small molecule agonists of the thyroid stimulating hormone receptor (TSHR) signaling pathway (AID 1224843; calls by dose curve; note: nearly all actives have a fitted effect of over 45% in size)
Thyrotropin receptor (Homo sapiens), sequence (P16473 whole entry, looked up): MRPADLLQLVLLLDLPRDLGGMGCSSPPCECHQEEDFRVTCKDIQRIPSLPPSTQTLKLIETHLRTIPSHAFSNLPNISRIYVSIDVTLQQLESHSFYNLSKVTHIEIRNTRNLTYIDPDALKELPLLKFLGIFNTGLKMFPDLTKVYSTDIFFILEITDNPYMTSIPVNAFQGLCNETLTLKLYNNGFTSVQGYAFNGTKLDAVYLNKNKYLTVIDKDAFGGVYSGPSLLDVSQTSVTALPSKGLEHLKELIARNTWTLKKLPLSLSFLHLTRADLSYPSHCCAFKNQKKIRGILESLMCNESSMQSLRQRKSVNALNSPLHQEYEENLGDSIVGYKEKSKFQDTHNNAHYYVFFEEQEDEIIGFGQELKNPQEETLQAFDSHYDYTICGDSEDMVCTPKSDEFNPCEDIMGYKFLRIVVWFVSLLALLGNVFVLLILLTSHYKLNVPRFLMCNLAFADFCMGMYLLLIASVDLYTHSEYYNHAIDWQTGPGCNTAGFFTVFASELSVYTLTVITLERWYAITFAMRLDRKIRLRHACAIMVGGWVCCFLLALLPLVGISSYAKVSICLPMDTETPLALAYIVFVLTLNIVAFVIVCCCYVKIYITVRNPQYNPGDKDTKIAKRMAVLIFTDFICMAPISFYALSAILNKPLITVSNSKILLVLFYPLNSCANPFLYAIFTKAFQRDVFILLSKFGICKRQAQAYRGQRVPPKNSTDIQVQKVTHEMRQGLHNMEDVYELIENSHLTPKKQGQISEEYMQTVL
In short: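 Steps: seed 800 TSHR-HEK293 cells per well; add test compound and hold 30 min at ambient temperature; dispense cAMP-d2 then anti-cAMP cryptate; incubate 1 h at ambient; measure fluorescence intensity.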

[3] = qHTS assay to identify small molecule agonists of the hypoxia (HIF-1) signaling pathway - cell viability counter screen (AID 1224844; calls by dose curve; note: nearly all actives have a fitted effect of over 50% in size)
In short: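 Cells (HRE-bla ME-180, 2,000 per well) sat 5 hrs at 37C, got compound for 17 hrs, were read for CCF4-AM FRET, and were finally lysed with CellTiter-Glo for a 30 min room-temperature luminescence read.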

[4] = qHTS assay to identify small molecule agonists of H2AX (AID 1224845; active = well fitted activation curve with a large enough effect in the signal ratio in the repeat runs, not every such curve was filed as active; the % refers to the signal ratio)
In short: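 Wild-type CHO-K1 cells, plated overnight, exposed 3hr at 37C to 15 concentrations (0.76% DMSO final). Lysed, then HTRF anti-pH2AX (S139) cryptate and anti-H2AX-d2 antibodies, 24 hr room temperature; 665/620 nm emission read.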

[5] = qHTS assay to identify small molecule agonists of the hypoxia (HIF-1) signaling pathway (AID 1224846; active = well fitted activation curve with a large enough effect in the signal ratio in the repeat runs, not every such curve was filed as active; the % refers to the signal ratio)
In short: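 A low-serum medium (0.5% dialyzed FBS) holding 2,000 HRE-bla ME-180 cells per well is preincubated for 5 hrs, dosed with compounds by pintool, and kept a further 17 hrs at 37C, 5% CO2 before CCF4-AM FRET detection of beta-lactamase.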

[6] = qHTS assay to identify small molecule agonists of H2AX - cell viability counter screen (AID 1224847; calls by dose curve; note: top concentration of the series differs between compounds; nearly all actives have a fitted effect of over 30% in size)
In short: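 Counter-screen for viability: CellTiter-Glo ATP luminescence read after 3 h compound treatment (15-point titration, 0.76% DMSO final) of CHO-K1 cells at 37C, with 30 min room-temperature reagent incubation.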

[7] = A CellTox Green Cytotoxicity Assay to monitor cytotoxicity in HEK293 cells - 0 hour (AID 1224869); note: nearly all actives have a fitted effect of over 50% in size
In short: (§1)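 Fluorescence intensity, read at 0, 8, 16, 24, 32 and 40 h of compound treatment, reflected dye binding to DNA of dead HEK293 cells; compounds (23 nL, DMSO) were added 5 h after plating cells with reagent.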

[8] = A CellTox Green Cytotoxicity Assay to monitor cytotoxicity in HEK293 cells - 40 hour (AID 1224871); note: nearly all actives have a fitted effect of over 45% in size
In short: as §1

[9] = A CellTox Green Cytotoxicity Assay to monitor cytotoxicity in HepG2 cells - 16 hour (AID 1224876); note: nearly all actives have a fitted effect of over 45% in size
In short: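 Using 1536-well format, dye-containing HepG2 suspension was seeded, allowed 5 h at 37 C/5% CO2, dosed by pintool with compounds, positive and negative controls, and imaged for fluorescence across 40 h.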

[10] = qHTS RealTime-Glo MT Cell Viability Assay in HEK293 cells - 32 hour (AID 1224868); note: top concentration of the series differs between compounds; nearly all actives have a fitted effect of over 50% in size
In short: (§2)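 Tox21 10K qHTS, HEK293, 600 cells/well, RealTime-Glo reagent co-dispensed with cells; 5 h preincubation, compound by pintool, 37 C, luminescence at 0–40 h.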

[11] = qHTS RealTime-Glo MT Cell Viability Assay in HEK293 cells - 16 hour (AID 1224872); note: top concentration of the series differs between compounds; nearly all actives have a fitted effect of over 50% in size
In short: as §2

[12] = qHTS RealTime-Glo MT Cell Viability Assay in HepG2 cells - 8 hour (AID 1224873); note: nearly all actives have a fitted effect of over 55% in size
In short: (§3)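 HepG2 cells (600/well) mixed with RealTime-Glo MT reagent, settled 5 h at 37 C/5% CO2 before compound addition. Nonlytic NanoLuc luminescence from viable-cell prosubstrate reduction read repeatedly during 40 h treatment at 37 C.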

[13] = qHTS RealTime-Glo MT Cell Viability Assay in HEK293 cells - 40 hour (AID 1224874); conditions: RealTime-Glo luminescence; max response: hits give low values; note: nearly all actives have a fitted effect of over 50% in size
In short: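 Viable HEK293 cells reduce a cell-permeant prosubstrate; the product diffuses out and is consumed by NanoLuc in the medium to give light. Compounds went in after a 5 h incubation and plates were read over the treatment course.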

[14] = A CellTox Green Cytotoxicity Assay to monitor cytotoxicity in HEK293 cells - 24 hour (AID 1224875); note: series mostly up to about 77 µM; nearly all actives have a fitted effect of over 45% in size
In short: as §1

[15] = qHTS RealTime-Glo MT Cell Viability Assay in HepG2 cells - 24 hour (AID 1224867); note: nearly all actives have a fitted effect of over 50% in size
In short: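 Cells + NanoLuc/prosubstrate dispensed (600 cells/well) → 5 h at 37 C/5% CO2 → compounds in DMSO transferred → 40 h incubation at 37 C, luminescence read at 0, 8, 16, 24, 32, 40 h.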

[16] = qHTS RealTime-Glo MT Cell Viability Assay in HepG2 cells - 40 hour (AID 1224870); note: nearly all actives have a fitted effect of over 50% in size
In short: as §3
% is set by controls: 0 for no effect and ±100 for the full control effect.

CN(C)CC/C=C1/c2ccccc2COc2ccc(CC(=O)O)cc21
inactive: outcome [1] | outcome [2] | outcome [3] | outcome [4] | outcome [5] | outcome [6] | Potency [7] | Potency [8] | Potency [9]

CCCCCCCCCCCCCCC(=O)NC(CO)CCCCCCCCCCCCCC (centres undefined)
inactive: outcome [1] | outcome [2] | outcome [3] | outcome [4] | outcome [5] | outcome [6] | Potency [10] | Potency [7] | Potency [8] | Potency [11] | outcome [12] | max response [13] 5.76% | Potency [14] | Potency [9]

CCCCCc1cccc(=O)o1
inactive: outcome [1] | outcome [2] | outcome [3] | outcome [4] | outcome [5] | outcome [6] | Potency [10] | Potency [7] | Potency [8] | outcome [12] | max response [13] -0.0336% | Potency [9]

NCc1ccc(S(N)(=O)=O)cc1
inactive: outcome [1] | outcome [2] | outcome [3] | outcome [4] | outcome [6] | outcome [15] | Potency [10] | Potency [7] | outcome [16] | Potency [8] | Potency [11] | outcome [12] | max response [13] 4.4% | Potency [14] | Potency [9]

CN(C)CCCCl
inactive: outcome [1] | outcome [2] | outcome [3] | outcome [4] | outcome [5] | outcome [6] | Potency [10] | Potency [7] | outcome [16] | Potency [8] | outcome [12] | max response [13] 0.853% | Potency [14] | Potency [9]

COS(=O)(=O)O
inactive: outcome [1] | outcome [2] | outcome [3] | outcome [4] | outcome [5] | outcome [6] | Potency [10] | Potency [7] | outcome [16] | Potency [8] | Potency [11] | outcome [12] | max response [13] -1.57%

C=CCOC(=O)CCCCCC
inactive: outcome [1] | outcome [2] | outcome [3] | outcome [4] | outcome [5] | outcome [15] | Potency [10] | Potency [7] | outcome [16] | Potency [8] | Potency [11] | outcome [12] | max response [13] 3.28% | Potency [9]

CN1C[C@@H]2C[C@H]1CN2c1cc2c(cc1F)c(=O)c(C(=O)O)cn2C1CC1
inactive: viability change, negative = cytotoxic [1] 6.5% [at 19 µM] | activation [2] 1.11% [at 19 µM] | activity change, negative = cytotoxicity [3] 12.6% [at 15.8 µM] | activation (H2AX phosphorylation) [4] -0.432% [at 31.6 µM] | activation [5] -0.622% [at 15.8 µM] | activity change, negative = cytotoxicity [6] 4.25% [at 31.6 µM] | activity change, negative = cytotoxic [10] 9.47% [at 15.8 µM] | cytotoxicity [7] -0.324% [at 15.8 µM] | activity change, negative = cytotoxic [16] 1.94% [at 15.8 µM] | cytotoxicity increase [8] -7.03% [at 15.8 µM] | activity change, negative = cytotoxicity [11] 1.79% [at 15.8 µM] | viability change, negative = cytotoxic [12] 8.97% [at 15.8 µM] | max response [13] 11.1% | activity change [14] -6.09% [at 15.8 µM, hits give high values] | cytotoxicity increase [9] 2.35% [at 15.8 µM]

Cc1c(NC(=O)c2cccnc2)c(=O)n(-c2ccccc2)n1C
inactive: outcome [1] | outcome [2] | outcome [3] | outcome [4] | outcome [6] | outcome [15] | Potency [10] | Potency [7] | Potency [8] | Potency [11] | outcome [12] | max response [13] 2.99% | Potency [14] | Potency [9]

CC(C)c1ccc(C=O)cc1
inactive: outcome [1] | outcome [2] | outcome [3] | outcome [4] | outcome [5] | outcome [6] | Potency [10] | Potency [7] | outcome [16] | Potency [8] | outcome [12] | max response [13] 13.2% | Potency [14] | Potency [9]

CCCCCCC1(C)CCC(=O)O1 (centres undefined)
inactive: outcome [1] | outcome [2] | outcome [3] | outcome [4] | outcome [5] | outcome [15] | Potency [10] | Potency [7] | Potency [8] | Potency [11] | outcome [12] | max response [13] 3.32% | Potency [14] | Potency [9]

Cc1cc(C)c(C(=O)O)c(C)c1
inactive: outcome [1] | outcome [2] | outcome [3] | outcome [4] | outcome [5] | outcome [6] | Potency [10] | Potency [7] | outcome [16] | Potency [8] | Potency [11] | outcome [12] | max response [13] 1.4% | Potency [14] | Potency [9]

NCCOCCN
inactive: outcome [1] | outcome [2] | outcome [4] | outcome [5] | outcome [6] | outcome [15] | Potency [10] | Potency [7] | outcome [16] | Potency [8] | Potency [11] | outcome [12] | max response [13] 1.68% | Potency [14] | Potency [9]

CC(=O)O[C@H]1C[C@@H]2CC[C@@]1(C)C2(C)C
inactive: outcome [1] | outcome [2] | outcome [3] | outcome [5] | outcome [6] | Potency [10] | Potency [7] | outcome [16] | Potency [8] | outcome [12] | max response [13] 4.28% | Potency [14] | Potency [9]

CCC(C)C(C)=O (centres undefined)
inactive: outcome [1] | outcome [2] | outcome [3] | outcome [5] | outcome [6] | Potency [10] | Potency [7] | outcome [16] | Potency [8] | Potency [11] | outcome [12] | max response [13] 0.997% | Potency [14] | Potency [9]

O=S(=O)(O)c1ccc2c(N=Nc3ccc(S(=O)(=O)O)c4ccccc34)c(O)c(S(=O)(=O)O)cc2c1
inactive: viability change, negative = cytotoxic [1] -10.3% [at 8.39 µM] | activation [2] 3.55% [at 8.39 µM] | activity change, negative = cytotoxicity [3] -2.23% [at 6.97 µM] | activation [5] -0.322% [at 7.01 µM] | activity change, negative = cytotoxicity [6] -5.59% [at 14 µM] | activity change, negative = cytotoxicity [15] -1.89% [at 6.97 µM] | activity change, negative = cytotoxic [10] 7.73% [at 6.97 µM] | cytotoxicity [7] 3.08% [at 6.97 µM] | activity change, negative = cytotoxic [16] -7.38% [at 6.97 µM] | cytotoxicity increase [8] 7.83% [at 6.97 µM] | activity change, negative = cytotoxicity [11] 5.03% [at 6.97 µM] | viability change, negative = cytotoxic [12] 0.329% [at 6.97 µM] | max response [13] 4.14% | activity change [14] 9.08% [at 6.97 µM, hits give high values] | cytotoxicity increase [9] -11.6% [at 6.97 µM]

CCCCOCCOC(=O)COc1ccc(Cl)cc1Cl
inactive: outcome [1] | outcome [2] | outcome [3] | outcome [5] | outcome [6] | outcome [15] | Potency [10] | Potency [7] | Potency [8] | Potency [11] | outcome [12] | max response [13] 1.37% | Potency [14] | Potency [9]
